This is an account of results in PubChem BioAssay (NCI).

SMILES strings stand for the structures. About 83,000 compounds went through this panel and 20% of them were active in at least one assay; those are over-represented in the sample as a whole.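 96-well plates, one dose, 48 hours. Percent growth reported; active if below 10.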 Unmarked numbers belong to inactive results. The source made the active and inactive calls.

Holding throughout (assay): NCI-60 one-dose screen, 48 h (100 = growth as untreated, 0 = no growth, -100 = all killed)
Holding throughout (conditions): 10 µM unless noted

The test system of assay [1] is DU-145 prostate.
Assay [2] relates to K-562 leukemia.
Assay [3] deals with MALME-3M melanoma.
Assay [4] deals with MDA-MB-231 breast.
Assay [5] relates to RXF 393 renal.
For assay [6], the system named is SF-268 CNS.
Assay [7] has as its system SF-295 CNS.
Assay [8] concerns SF-539 CNS.
For assay [9], the system named is UACC-257 melanoma.
Assay [10] has as its system M14 melanoma.
For assay [11], the system named is HCT-15 colon.
The subject of assay [12] is HT29 colon.
In assay [13] the test system is SNB-75 CNS.
The test system of assay [14] is SNB-19 CNS.
Assay [15] concerns U251 CNS.
Assay [16] deals with PC-3 prostate.
For assay [17], the system named is SK-MEL-5 melanoma.
In assay [18] the test system is UACC-62 melanoma.
In assay [19] the test system is LOX IMVI melanoma.
For assay [20], the system named is SK-MEL-28 melanoma.

Turning to `O=C(CN1C(=O)NC2NC(=O)NC21)N/N=C/c1ccccc1[N+](=O)[O-]` (stereo not given), the growth is 113% in assay [1]; 104% in assay [2]; 107% in [3]; 114% in assay [4]; 118% in assay [5]; 107% in assay [6]. Besides, the growth in assay [7] is 105%; in assay [8], 95.2%; in assay [9] it was 116%; in assay [10], 102%; in assay [11], 103%; in assay [12], 112%. Moreover, the growth was 83.3% in [13]; 96.8% in [14]; 107% in assay [15]; 101% in [16]; 99.3% in [17]; 90.1% in assay [18]. Further, the growth in assay [19] is 102%; in assay [20], 107%.

`CC(C)c1ccc(-n2c(=S)[nH]c3sc4cc(O)ccc4c3c2=O)cc1`: the growth is 104% in [1]; 107% in assay [2]; 87.1% in assay [3]; 95.4% in [4]; 91.2% in assay [5]; 99.4% in [6]. The growth in assay [7] was 103%; in assay [8], 93.6%; in assay [9], 111%; in assay [10], 94.6%; in [11], 97.7%; in [12], 113%. Besides, the growth was 85.9% in assay [13]; 90.4% in assay [14]; 103% in assay [15]; 100% in [16]; 98.6% in [17]; 93.6% in assay [18]. In addition, the results for the growth in assay [19] and in [20] were 96.9% and 103%, respectively.

Take `C1CN(SSN2CCOCC2)CCO1`: the growth is 3.92% [100 µM] (active) in assay [1]; 15.2% [100 µM] in assay [2]; -53.1% [100 µM] (active) in assay [3]; -79.4% [100 µM] (active) in assay [4]; -62.6% [100 µM] (active) in assay [5]; -78.9% [100 µM] (active) in assay [6]. For the same molecule, the growth was 5.96% [100 µM] (active) in assay [7]; -37.6% [100 µM] (active) in assay [8]; 49.6% [100 µM] in assay [9]; -7.16% [100 µM] (active) in [10]; 19.2% [100 µM] in assay [11]; -50.6% [100 µM] (active) in [12]. The growth in assay [13] was 48.3% [100 µM]; in [14], 67% [100 µM]; in assay [15], -28% [100 µM] (active); in assay [16] it was 31.2% [100 µM]; in [17], 25.7% [100 µM]; in assay [18], 19.8% [100 µM]. In addition, the growth in assay [19] is -41% [100 µM] (active); in assay [20], -43.3% [100 µM] (active).

Take `COC12C=C/C(=C(/C(=O)OCc3ccncc3)C(=O)CCCCCCCCC3(OC)C=C/C(=C(/C(=O)OCc4ccncc4)C(=O)CCCCCCCC1)O3)O2`: the growth is -60.7% (active) in assay [1]; -4.08% (active) in assay [2]; -67.7% (active) in assay [3]; 1.77% (active) in assay [4]; -82.7% (active) in assay [5]; -28% (active) in assay [6]. The growth in assay [7] is -23.8% (active); in assay [8] it was -60.1% (active); in [9], -29.6% (active); in assay [10], -24.4% (active); in [11] it was -57.7% (active); in [12] it was 1.11% (active). Moreover, the growth in [13] is -57.2% (active); in assay [14], 7.98% (active); in assay [15], -50.1% (active); in assay [16], -35% (active); in assay [17] it was -84.5% (active); in assay [18], -63% (active). The growth in assay [19] was -63.9% (active); in [20], -61.1% (active).

Consider `C#CCOC(=O)/C=C/c1cn(-c2ccccc2)nc1-c1ccc(OC)cc1`, for which the growth in assay [1] was 95.1%; in assay [2], 16.8%; in [3] it was 107%; in assay [4] it was 57.1%; in [5], 73.7%; in [6], 87.9%. In addition, the growth in assay [7] is 94.1%; in assay [8] it was 89.4%; in assay [9], 87.5%; in assay [10], 98.8%; in assay [11] it was 94.1%; in [12], 83.2%. In addition, the growth was 66.6% in assay [13]; 99.5% in assay [14]; 83.1% in assay [15]; 83.4% in assay [16]; 92% in [17]; 85.4% in [18]. Also, the growth in [19] is 83.6%; in [20] it was 115%.

On to `Nc1nc(-c2ccc(Cl)cc2)nc2c1sc(=S)n2-c1ccccc1`, for which the growth in assay [1] was 56.1%; in assay [2] it was 41.1%; in [3] it was -15.9% (active); in assay [4], 34.7%; in assay [5], -2.61% (active); in assay [6], 40.7%. Also, the growth in assay [7] is 16.4%; in [8], -20.7% (active); in assay [9], 59.9%; in assay [10], 68.1%; in assay [11] it was 60.1%; in assay [12], 47.9%. Also, the growth was -30.5% (active) in assay [13]; 37.9% in assay [14]; 17.7% in assay [15]; 62.1% in assay [16]; 36.8% in assay [17]; 46.9% in [18]. Moreover, the results for the growth in assay [19] and in [20] were 29.4% and 55.7%, respectively.

As to `CCOC(=O)C1=C(c2ccccc2)N=C2SC=C(c3ccc(Cl)cc3)N2C1c1ccc(Br)cc1` (stereo not given), the growth is 90.3% in [1]; 84.1% in [2]; 87.4% in assay [3]; 68.5% in [4]; 68.6% in assay [5]; 77% in assay [6]. The growth in assay [7] was 88.7%; in assay [8], 94.9%; in assay [9], 79%; in [10], 83.7%; in assay [11], 80.8%; in [12], 82.2%. Besides, the growth in [13] is 81.7%; in assay [14], 85.4%; in assay [15], 85.8%; in assay [16], 40.6%; in assay [17], 67.7%; in [18] it was 67.7%. Further, the growth is 84.8% in assay [19] and 98.3% in assay [20].

For `CN1CCN(c2cc(Nc3cc(C4CC4)[nH]n3)nc(Nc3ccc(CC(=O)NCc4cccc(F)c4)cc3)n2)CC1`, the growth in [1] was 41.7%; in [2], 20.7%; in assay [3], 34.7%; in assay [4], 14.4%; in [5] it was -56.5% (active); in assay [6], 30.2%. Besides, the growth was 49.4% in assay [7]; -22.9% (active) in assay [8]; 40.9% in [9]; 23.7% in assay [10]; 56.5% in [11]; 8.1% (active) in assay [12]. Further, the growth in [13] is -56% (active); in assay [14], 40%; in assay [15], 26%; in assay [16] it was 47.4%; in assay [17], 68.6%; in assay [18], 32.7%. Moreover, the growth in assay [19] was -28.4% (active); in assay [20], 25.8%.
